KB-V1 MDR tox – qHTS assay for MDR1-selective chemotherapeutics: Primary screen using the drug-selected MDR subline cells KB-V1; Potency, µM (highest dose often 46.1 µM), most hits filed as cytotoxic; KB-V1 MDR cells viability, CellTiter-Glo, 72 h; 400,000 tested, 3.4% active; also: nearly all actives have a fitted effect of over 60% in size
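Cytotoxicity toward P-gp-expressing KB-V1 cells was determined as loss of CellTiter-Glo luminescence after 72 h at 37 degrees C. Compounds were tested in quantitative HTS format across a concentration range, with curves fitted to normalized data.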
HT1080 IDH1KD tx – qHTS for induction of synthetic lethality in tumor cells producing 2HG: qHTS for the HT-1080-IDH1KD cell line | Potency, µM (highest dose often 46.1 µM), for inactives: at the top dose activity, negative = toxicity, most hits filed as cytotoxic | HT-1080 IDH1 knockdown viability, ATP luminescence, 48 h | 360,000 tested, 2% active | AID 686971, 2013;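 also: 0% = DMSO wells and -100% = cell-free medium wells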
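Assay cells: HT-1080 with IDH1 knockdown, 750 per well, RPMI/5% FBS. Exposure: 48 h at 37 °C following 2 h pre-incubation. Read: CellTiter-Glo luminescence; fitted concentration-response, curve class assigned.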
KB-3-1 cytotox – qHTS assay for MDR1-selective chemotherapeutics: Primary screen using the parental adenocarcinoma cell KB-3-1; 400,000 tested, 1.4% active; AID 1347075, 2019; Potency, µM (highest dose often 46.1 µM), usual class: cytotoxic; KB-3-1 viability, CellTiter-Glo ATP luminescence, 72 h; also: nearly all actives have a fitted effect of over 60% in size
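Luminescent ATP read-out (CellTiter-Glo) measures survival of drug-naive KB-3-1 cells after 72 h compound exposure at 37 °C. Titration series was screened from lowest to highest concentration, with DMSO vehicle plates as background controls.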
HT1080-NT tox – qHTS for induction of synthetic lethality in tumor cells producing 2HG: qHTS for the HT-1080-NT fibrosarcoma cell line. HT-1080-NT fibrosarcoma viability, CellTiter-Glo ATP luminescence, 48 h. Potency, µM (doses to about 46.1 µM), without a hit: top-dose activity, negative = less viability, hits mostly cytotoxic. 360,000 tested, 1.6% active;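 also: NT is the 2HG producing partner of a matched IDH1 knockdown line; 0% = DMSO-treated cells and -100% = media-only wells without cells; nearly all actives have a fitted effect of over 55% in size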
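Compounds were tested in concentration-response format on HT-1080-NT cells for 48 hours at 37 degrees C. Cell viability came from CellTiter-Glo luminescence; curves were classified by r2, response magnitude and activity.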
TDP1 cell CPT – qHTS for Inhibitors of human tyrosyl-DNA phosphodiesterase 1 (TDP1): qHTS in cells in presence of CPT | chicken DT40 Tdp1-/-;hTDP1 cells + 20 nM CPT, ATP luminescence, 48 h | Potency, µM (top dose mostly 46.2 µM), without a hit: top-dose activity change, negative = growth inhibition, usual class: inhibitors | 420,000 tested, 12% active | AID 686979, 2013; also: nearly all actives have a fitted effect of over 55% in size
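Cell growth measured by CellTiter-Glo luminescence after a minimum 48 h, 37 C compound exposure with 20 nM CPT in Tdp1-knockout DT40 cells stably expressing hTDP1, seeded 400/well; qHTS titration format.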
TDP1 cell noCPT – qHTS for Inhibitors of human tyrosyl-DNA phosphodiesterase 1 (TDP1): qHTS in cells in absence of CPT; DT40 Tdp1-/- hTDP1 cells, no CPT, ATP luminescence, 48 h; Potency, µM (series often up to 46.2 µM), without a hit: top-dose activity change, negative = growth inhibition, usual class: inhibitors; 420,000 tested, 15% active; AID 686978, 2013; also: nearly all actives have a fitted effect of over 55% in size
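Stably hTDP1-transfected Tdp1-null chicken DT40 cells were treated with library compounds minus camptothecin and grown for at least 48 hr at 37 °C, after which cellular ATP was quantified by luminescence.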
Active calls of the source: *; i = inactive; ? = inconclusive; nt = not tested or not shown. This is a sample that favours compounds with a hit; in the whole collection about 19% have one here. Calls follow the shape of the dose curve; as a rule, active = well fitted curve in the direction sought with a large enough effect; inconclusive = small, poorly fitted or top-dose-only effect, or another doubt; inactive = no such curve, though single readings can be large; an effect the other way counts as inactive or inconclusive. Unless noted, % is scaled to controls: 0 for no effect and ±100 for the full control effect; potency is read from the fitted curve at half-maximal effect.

SMILES | KB-V1 MDR tox | HT1080 IDH1KD tx | KB-3-1 cytotox | HT1080-NT tox | TDP1 cell CPT | TDP1 cell noCPT
Cc1cccc(-c2nc(S(=O)(=O)c3ccccc3)c(N3CCN(c4ccccc4)CC3)o2)c1 | i | nt | i | nt | 18µM* | 7.3µM*
CCCCOc1cccc(NC(=O)CSc2nnc(C)s2)c1 | i | nt | i | nt | -14% | -18%
CCCCN(CCCC)C1=C(C(=O)c2ccccc2)N(CC)S(=O)(=O)c2ccccc21 | ? | nt | ? | nt | 13µM* | 26µM*
COc1cc2c(cc1NC(=O)COC(=O)[C@@H](NC(=O)c1ccccc1)C(C)C)oc1ccccc12 | 9.2µM* | -3% | i | -14% | ? | ?
CCc1nc2ccc(C(=O)NCCN3CCOCC3)cn2c1N(CC)CCOC | i | ? | i | -27% | ? | ?
COc1cccc(-c2cccc(-c3nc(C(=O)NCc4ccc(Oc5ccccc5)cc4)cc4c3[C@H](CCO)N(S(=O)C(C)(C)C)C4)c2)c1 (some centres not stated) | ? | ? | i | ? | ? | ?
Cn1c(C(O)c2ccc3c(c2)OCO3)nc2ccccc21 (configuration not stated) | i | -1% | i | -1% | 16µM* | ?
O=c1c(-c2ccc(Cl)cc2)nc2cnc(N3CCOCC3)nc2n1Cc1ccc(F)cc1 | nt | nt | nt | nt | 2% | 23%
CCC(CC)C(=O)N1CCc2cc(OC)c(OC)cc2C1COc1ccc2c(C)cc(=O)oc2c1 (configuration not stated) | ? | nt | i | nt | ? | 16µM*
C=C(C)C(=O)Nc1ccc2nn(-c3ccccc3O)nc2c1 | i | -12% | i | -5% | -13% | ?
NC(=O)[C@@H]1CC2(CC(c3cccc(NC(=O)COc4ccc(Cl)cc4)c3)=NO2)CN1C(=O)c1ccccc1 (some centres not stated) | i | 2% | i | 3% | ? | ?
CO/N=C/C(=N\Nc1ccc(C)cc1)C(=O)c1ccc(OC)cc1 | 4.6µM* | 2.9µM* | 5.2µM* | ? | 4.1µM* | 3.3µM*
COC(=O)c1ccc(COc2ccccc2/C=C(\C#N)C(=O)Nc2ccc(C)cc2)cc1 | i | -26% | i | -7% | 6.5µM* | 5.2µM*
COC(=O)c1ccc(C23CC4(C2)[C@H](CN(Cc2ccc(C(F)(F)F)cc2)[C@@H]4c2ccccc2)C3c2ccc(Cl)nc2)cc1 (some centres not stated) | i | -7% | i | -7% | 9.2µM* | 10µM*
N#Cc1ccsc1NC(=O)c1ccc(Cl)c([N+](=O)[O-])c1 | ? | -25% | i | -11% | 2.9µM* | 2.3µM*
COc1ccc(N2CCN(Cc3cc(=O)c(OCC(=O)Nc4ccccc4)co3)CC2)cc1 | i | 28% | i | 21% | ? | ?
Cc1ccc(-c2c(C(=O)NCCc3ccc(Cl)cc3)oc(=O)c3ccccc23)cc1 | i | nt | ? | nt | ? | ?
CC(C)CCn1nc(C(=O)Nc2nc3c(s2)CCCC3)c2ccccc2c1=O | i | -4% | ? | -3% | 26µM* | 18µM*
Cc1cccc(CNC(=O)CS(=O)(=O)c2cccc3nsnc23)c1 | i | nt | i | nt | 7% | 9%
Cc1ccccc1C(=O)c1c[nH]c(C(=O)N2CCN(c3ccccc3F)CC2)c1 | i | ? | i | -25% | 18µM* | 15µM*
CCOc1ccccc1N(C)C(=O)CCS(=O)(=O)c1ccc2c(c1)NC(=O)C(C)S2 (configuration not stated) | i | -1% | i | 2% | ? | 21µM*
O=C1NC[C@@H](CCCCN2CCN(CCC3CCCCC3)C(=O)C2=O)N(CC2CCCCC2)C1=O | i | 2% | i | 13% | 4% | -10%
CCN(CC)S(=O)(=O)c1cccc(NC(=O)/C=C/c2cccc([N+](=O)[O-])c2)c1 | i | -19% | ? | -14% | ? | 29µM*
Cc1occc1C(=O)NNC(=O)CN1C(=O)NC(C)(c2ccccc2)C1=O (configuration not stated) | i | 12% | i | 6% | -12% | -6%
CCc1ccc(N(CC)C(=O)c2ccc3c(=O)n4c(nc3c2)CCCCC4)cc1 | nt | nt | nt | nt | ? | 16µM*
SMILES | KB-V1 MDR tox | HT1080 IDH1KD tx | KB-3-1 cytotox | HT1080-NT tox | TDP1 cell CPT | TDP1 cell noCPT
O=C(/C=C/c1ccc(-c2cccc([N+](=O)[O-])c2)o1)N1CCOCC1 | ? | -22% | i | -20% | 16µM* | 18µM*
Cc1ccc(C)c(NC(=O)Cn2c(=O)n(Cc3nc(C)no3)c(=O)c3cc4c(cc32)OCO4)c1 | i | nt | i | nt | ? | ?
COc1cc2c3c(cccc3c1)C(=O)N(CCN1CCCC1)C2=O | 10µM* | 8.2µM* | ? | 13µM* | 0.037µM* | 0.1µM*
CC(C)c1ccc(S(=O)(=O)c2cnc(SCC(=O)Nc3ccc4c(c3)OCCO4)[nH]c2=O)cc1 | i | nt | i | nt | -3% | 0%
CCOC(=O)c1ccccc1NC(=O)Cn1c(=O)n(Cc2nc(C)no2)c(=O)c2ccccc21 | i | nt | i | nt | ? | -29%
CC(C)c1ccc(NC2CCCN(C(=O)CCN3CCCC3=O)C2)cc1 (configuration not stated) | i | 18% | i | 16% | 1% | -2%
COc1cc(Nc2c3c(nc4ccccc24)CCCC3)cc(OC)c1OC | i | ? | ? | ? | ? | ?
CCOC(=O)c1sc(=N)n(-c2ccc(OC)cc2)c1C | i | -2% | i | 0% | ? | ?
COc1ccc(S(=O)(=O)N(CCC(N)=O)Cc2ccco2)cc1OC | i | 16% | i | -1% | 7% | -12%
CCS(=O)(=O)N1CCc2cc(C(=O)Nc3ccc(OC)cc3OC)ccc21 | i | nt | i | nt | ? | 16µM*
O=C(Nc1ccccc1)c1cc(S(=O)(=O)NCc2ccncc2)ccc1Cl | nt | -18% | nt | -30% | 9.2µM* | 8.2µM*
COc1ccc(C)cc1NC(=O)c1ccccc1NS(=O)(=O)c1cccc2cccnc12 | ? | 3% | i | -4% | -2% | -12%
CCc1ccccc1Nc1cc(C(=O)NCc2ccc(C)cc2)c2ccccc2n1 | i | nt | i | nt | 21µM* | ?

Screens from PubChem.
